# From PubChem BioAssay AID1159580 (chemical genetic matrix, 2015)
# Among all 5,500 compounds or so, about 2,000 (36%) were called active. Inconclusive results (about 18%) are left out. The list shows a part of the results. Unmarked numbers belong to inactive results. No stated cut-off is given here; in the data, active means normalized growth mostly below about 0.91 (no sharp cut-off); inconclusive means no clear call, values can overlap the other calls; inactive means mostly above about 0.92.
# Test: chemical genetic growth profiling, strain panel (AID 1159580);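 further: tested at 20 µM; growth read once vehicle control cultures reached saturation at 30 °C; 1 = growth at the plate median or of vehicle wells; lower values mean less growth of the strain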
# Conditions: growth OD
compound,measurement,setting,value
CC(=O)Oc1ccc2c(c1)CCC1C2CC[C@@]2(C)C1CC[C@@H]2OC(C)=O (stereo not given in full),normalized growth,"S. cerevisiae deletion strains, locus YJR075W, strain HOC1, active compounds read low",0.957
same,normalized growth,"S. cerevisiae deletion strains, locus YKL009W, strain mrt4, active compounds read low",0.956
same,normalized growth,"S. cerevisiae deletion strains, locus YKL068W, active compounds read low",0.971
same,normalized growth,"S. cerevisiae deletion strains, locus YKL085W, strain MDH1 (second series), active compounds read low",0.959
same,normalized growth,"S. cerevisiae deletion strains, locus YKL085W, strain MDH1, active compounds read low",0.959
same,normalized growth,"S. cerevisiae deletion strains, locus YKL160W, strain elf1, active compounds read low",1
same,normalized growth,"S. cerevisiae deletion strains, locus YKL190W, strain CNB1, active compounds read low",0.961
same,normalized growth,"S. cerevisiae deletion strains, locus YKR001C, strain vps1, active compounds read low",0.98
same,normalized growth,"S. cerevisiae deletion strains, locus YKR026C, strain gcn3, active compounds read low",0.973
same,normalized growth,"S. cerevisiae deletion strains, locus YKR091W, strain srl3, active compounds read low",0.99
same,normalized growth,"S. cerevisiae deletion strains, locus YLL001W, strain dnm1, active compounds read low",0.96
same,normalized growth,"S. cerevisiae deletion strains, locus YLL026W, active compounds read low",0.991
same,normalized growth,"S. cerevisiae deletion strains, locus YLL041C, strain sdh2, active compounds read low",0.996
same,normalized growth,"S. cerevisiae deletion strains, locus YLR027C, strain aat2, active compounds read low",0.997
same,normalized growth,"S. cerevisiae deletion strains, locus YLR039C, strain RIC1, active compounds read low",0.838
same,normalized growth,"S. cerevisiae deletion strains, locus YLR058C, strain SHM2, active compounds read low",0.968
same,normalized growth,"S. cerevisiae deletion strains, locus YLR102C, strain apc9, active compounds read low",0.968
same,normalized growth,"S. cerevisiae deletion strains, locus YLR113W, strain HOG1, active compounds read low",0.911
same,normalized growth,"S. cerevisiae deletion strains, locus YLR221C, strain rsa3, active compounds read low",0.958
same,normalized growth,"S. cerevisiae deletion strains, locus YLR258W, strain gsy2, active compounds read low",0.991
same,normalized growth,"S. cerevisiae deletion strains, locus YLR262C, strain YPT6 (second series), active compounds read low",0.663 (active)
same,normalized growth,"S. cerevisiae deletion strains, locus YLR262C, strain YPT6, active compounds read low",0.729
same,normalized growth,"S. cerevisiae deletion strains, locus YLR268W, strain sec22, active compounds read low",0.986
same,normalized growth,"S. cerevisiae deletion strains, locus YLR320W, strain mms22, active compounds read low",0.908
same,normalized growth,"S. cerevisiae deletion strains, locus YLR330W, strain CHS5, active compounds read low",0.981
same,normalized growth,"S. cerevisiae deletion strains, locus YLR342W, strain FKS1 (second series), active compounds read low",1.03
same,normalized growth,"S. cerevisiae deletion strains, locus YLR342W, strain FKS1, active compounds read low",0.969
same,normalized growth,"S. cerevisiae deletion strains, locus YLR357W, strain rsc2, active compounds read low",1
same,normalized growth,"S. cerevisiae deletion strains, locus YLR370C, strain arc18, active compounds read low",0.977
same,normalized growth,"S. cerevisiae deletion strains, locus YLR371W, strain rom2, active compounds read low",0.981
same,normalized growth,"S. cerevisiae deletion strains, locus YLR384C, strain iki3, active compounds read low",0.985
same,normalized growth,"S. cerevisiae deletion strains, locus YLR418C, strain cdc73, active compounds read low",0.963
same,normalized growth,"S. cerevisiae deletion strains, locus YML016C, strain PPZ1, active compounds read low",0.974
same,normalized growth,"S. cerevisiae deletion strains, locus YML032C, strain rad52, active compounds read low",0.974
same,normalized growth,"S. cerevisiae deletion strains, locus YML120C, strain ndi1, active compounds read low",0.97
same,normalized growth,"S. cerevisiae deletion strains, locus YML124C, strain tub3, active compounds read low",0.965
same,normalized growth,"S. cerevisiae deletion strains, locus YMR058W, strain fet3, active compounds read low",1
same,normalized growth,"S. cerevisiae deletion strains, locus YMR078C, strain ctf18, active compounds read low",0.964
same,normalized growth,"S. cerevisiae deletion strains, locus YMR125W, strain sto1, active compounds read low",0.994
same,normalized growth,"S. cerevisiae deletion strains, locus YMR129W, active compounds read low",0.989
same,normalized growth,"S. cerevisiae deletion strains, locus YMR205C, strain PFK2, active compounds read low",0.947
same,normalized growth,"S. cerevisiae deletion strains, locus YMR223W, strain ubp8, active compounds read low",0.984
same,normalized growth,"S. cerevisiae deletion strains, locus YMR231W, strain pep5, active compounds read low",1.02
same,normalized growth,"S. cerevisiae deletion strains, locus YMR263W, strain SAP30, active compounds read low",0.967
same,normalized growth,"S. cerevisiae deletion strains, locus YMR307W, strain GAS1, active compounds read low",1.12
same,normalized growth,"S. cerevisiae deletion strains, locus YNL067W, strain RPL9B, active compounds read low",0.957
same,normalized growth,"S. cerevisiae deletion strains, locus YNL071W, strain lat1, active compounds read low",0.97
same,normalized growth,"S. cerevisiae deletion strains, locus YNL128W, strain TEP1, active compounds read low",0.986
same,normalized growth,"S. cerevisiae deletion strains, locus YNL183C, strain NPR1, active compounds read low",0.894
same,normalized growth,"S. cerevisiae deletion strains, locus YNL209W, strain ssb2, active compounds read low",1.02
same,normalized growth,"S. cerevisiae deletion strains, locus YNL233W, strain BNI4, active compounds read low",0.938
same,normalized growth,"S. cerevisiae deletion strains, locus YNL248C, strain rpa49, active compounds read low",0.986
same,normalized growth,"S. cerevisiae deletion strains, locus YNL250W, strain rad50, active compounds read low",0.972
same,normalized growth,"S. cerevisiae deletion strains, locus YNL271C, strain bni1, active compounds read low",0.996
same,normalized growth,"S. cerevisiae deletion strains, locus YNL298W, strain CLA4, active compounds read low",0.969
same,normalized growth,"S. cerevisiae deletion strains, locus YNL307C, strain MCK1, active compounds read low",0.958
same,normalized growth,"S. cerevisiae deletion strains, locus YNL322C, strain KRE1 (second series), active compounds read low",0.988
same,normalized growth,"S. cerevisiae deletion strains, locus YNR049C, strain mso1, active compounds read low",0.99
same,normalized growth,"S. cerevisiae deletion strains, locus YNR052C, strain pop2, active compounds read low",0.985
same,normalized growth,"S. cerevisiae deletion strains, locus YOL006C, strain TOP1, active compounds read low",0.796
same,normalized growth,"S. cerevisiae deletion strains, locus YOL012C, strain htz1",1.06
same,normalized growth,"S. cerevisiae deletion strains, locus YOL147C, strain pex11, active compounds read low",0.969
same,normalized growth,"S. cerevisiae deletion strains, locus YOR001W, strain rrp6, active compounds read low",0.972
same,normalized growth,"S. cerevisiae deletion strains, locus YOR061W, strain CKA2, active compounds read low",0.937
same,normalized growth,"S. cerevisiae deletion strains, locus YOR069W, strain VPS5, active compounds read low",0.987
same,normalized growth,"S. cerevisiae deletion strains, locus YOR070C, strain gyp1, active compounds read low",1.01
same,normalized growth,"S. cerevisiae deletion strains, locus YOR080W, strain dia2, active compounds read low",1.02
same,normalized growth,"S. cerevisiae deletion strains, locus YOR083W, strain WHI5, active compounds read low",0.936
same,normalized growth,"S. cerevisiae deletion strains, locus YOR106W, strain vam3, active compounds read low",1.03
same,normalized growth,"S. cerevisiae deletion strains, locus YOR136W, strain idh2, active compounds read low",0.982
same,normalized growth,"S. cerevisiae deletion strains, locus YOR144C, strain elg1, active compounds read low",0.968
same,normalized growth,"S. cerevisiae deletion strains, locus YOR184W, strain ser1, active compounds read low",0.906
same,normalized growth,"S. cerevisiae deletion strains, locus YOR231W, strain MKK1, active compounds read low",0.923
same,normalized growth,"S. cerevisiae deletion strains, locus YOR265W, strain rbl2, active compounds read low",0.992
same,normalized growth,"S. cerevisiae deletion strains, locus YOR270C, strain vph1, active compounds read low",0.968
same,normalized growth,"S. cerevisiae deletion strains, locus YOR290C, strain snf2, active compounds read low",0.968
same,normalized growth,"S. cerevisiae deletion strains, locus YOR316C, strain cot1, active compounds read low",0.965
same,normalized growth,"S. cerevisiae deletion strains, locus YPL051W, strain arl3, active compounds read low",1.01
same,normalized growth,"S. cerevisiae deletion strains, locus YPL055C, strain LGE1, active compounds read low",0.838
same,normalized growth,"S. cerevisiae deletion strains, locus YPL078C, strain atp4, active compounds read low",1.04
same,normalized growth,"S. cerevisiae deletion strains, locus YPL106C, strain sse1, active compounds read low",1.03
same,normalized growth,"S. cerevisiae deletion strains, locus YPL240C, strain hsp82, active compounds read low",1
same,normalized growth,"S. cerevisiae deletion strains, locus YPL241C, strain CIN2, active compounds read low",0.972
same,normalized growth,"S. cerevisiae deletion strains, locus YPL256C, strain CLN2, active compounds read low",0.924
same,normalized growth,"S. cerevisiae deletion strains, locus YPR119W, strain clb2, active compounds read low",0.955
same,normalized growth,"S. cerevisiae deletion strains, locus YPR141C, strain kar3, active compounds read low",0.97
same,normalized growth,"S. cerevisiae deletion strains, locus YPR163C, strain tif3, active compounds read low",0.979
same,normalized growth,"S. cerevisiae deletion strains, locus YPR167C, strain met16, active compounds read low",0.975
same,normalized growth,"S. cerevisiae deletion strains, strain wtn01, active compounds read low",0.972
same,normalized growth,"S. cerevisiae strains, strain wild type, active compounds read low",0.958
